{
  "source": "paper PMC4336329",
  "about": "(PLoS ONE, 2015)",
  "note": "Out of some 310,000 compounds screened, about 2,200 (0.71%) showed an effect of 50% or more. Effects have a minus sign here. Many of the other results were omitted from the sample, so strong results are more common in it than they were.",
  "data": [
    {"molecular_target": "human ether-à-go-go-related gene (hERG) potassium channel (human, UniProt Q12809)", "sequence (Q12809 whole entry, looked up)": "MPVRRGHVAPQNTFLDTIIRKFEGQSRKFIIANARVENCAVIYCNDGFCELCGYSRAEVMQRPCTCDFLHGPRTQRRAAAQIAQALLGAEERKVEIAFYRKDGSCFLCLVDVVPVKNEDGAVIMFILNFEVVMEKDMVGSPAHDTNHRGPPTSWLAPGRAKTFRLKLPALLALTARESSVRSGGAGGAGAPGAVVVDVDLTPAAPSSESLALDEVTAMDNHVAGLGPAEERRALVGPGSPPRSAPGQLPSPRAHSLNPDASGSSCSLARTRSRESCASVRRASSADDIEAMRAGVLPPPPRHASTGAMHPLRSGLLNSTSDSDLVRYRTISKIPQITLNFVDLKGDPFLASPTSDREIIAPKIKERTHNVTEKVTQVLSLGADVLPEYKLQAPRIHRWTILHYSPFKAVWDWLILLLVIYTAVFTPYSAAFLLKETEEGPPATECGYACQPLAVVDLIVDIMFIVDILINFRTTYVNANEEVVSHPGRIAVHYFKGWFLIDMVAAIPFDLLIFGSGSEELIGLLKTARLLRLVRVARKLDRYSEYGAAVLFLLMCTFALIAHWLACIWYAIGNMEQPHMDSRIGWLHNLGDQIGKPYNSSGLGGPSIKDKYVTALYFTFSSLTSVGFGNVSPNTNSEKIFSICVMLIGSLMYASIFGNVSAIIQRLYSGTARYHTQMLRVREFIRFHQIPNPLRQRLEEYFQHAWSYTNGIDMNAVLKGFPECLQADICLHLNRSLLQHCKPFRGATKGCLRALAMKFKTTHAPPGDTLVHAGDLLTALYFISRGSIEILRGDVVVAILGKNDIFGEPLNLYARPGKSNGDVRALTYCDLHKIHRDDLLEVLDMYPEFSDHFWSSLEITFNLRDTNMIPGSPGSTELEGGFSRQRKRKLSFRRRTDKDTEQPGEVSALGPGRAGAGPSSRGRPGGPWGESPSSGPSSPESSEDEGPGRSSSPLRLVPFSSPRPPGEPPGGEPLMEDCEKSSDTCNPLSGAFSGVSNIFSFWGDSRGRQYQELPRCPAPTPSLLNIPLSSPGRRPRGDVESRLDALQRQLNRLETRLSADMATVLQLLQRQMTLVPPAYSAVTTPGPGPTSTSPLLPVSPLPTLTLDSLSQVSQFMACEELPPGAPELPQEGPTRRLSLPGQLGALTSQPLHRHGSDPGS", "assay": "primary screen, population patch clamp on CHO cells stably expressing hERG; higher = less effect of the substance", "units": {"hERG current change (%, negative = inhibition) at 1uM": "%"}, "values": [
      {"compound": "O=C(Nc1ccnn1C1CCN(C2CCCCC2)CC1)c1ccccc1", "hERG current change (%, negative = inhibition) at 1uM": 12.1},
      {"compound": "O=C(Cc1c(F)cccc1Cl)OCN1C(=O)c2ccccc2C1=O", "hERG current change (%, negative = inhibition) at 1uM": 17.4},
      {"compound": "O=C(/C=C/c1ccc([N+](=O)[O-])cc1)NCCN1C(=O)S/C(=C\\c2ccc(F)cc2)C1=O", "hERG current change (%, negative = inhibition) at 1uM": 2.19},
      {"compound": "COc1ccc(N2CCN(CC(O)COC(C)(C)C)CC2)cc1.O=C(O)C(=O)O", "note": "(centres unmarked)", "hERG current change (%, negative = inhibition) at 1uM": 12.5},
      {"compound": "COc1ccc(C(=O)NC2CC3CCCC(C2)N3Cc2ccccc2)cc1", "note": "(centres unmarked)", "hERG current change (%, negative = inhibition) at 1uM": -15.7},
      {"compound": "CC1CCCC(C)N1c1nnc(N)s1", "note": "(centres unmarked)", "hERG current change (%, negative = inhibition) at 1uM": 10.6},
      {"compound": "Br.Cc1ccc(C2=CSC3=NCCN23)cc1", "hERG current change (%, negative = inhibition) at 1uM": 11.3},
      {"compound": "COC(=O)c1nc[nH]c1C(=O)OC", "hERG current change (%, negative = inhibition) at 1uM": 18.4},
      {"compound": "COc1ccc(CN(C)CC(O)COC(c2ccccc2)c2ccccc2)c(OC)c1OC", "note": "(centres unmarked)", "hERG current change (%, negative = inhibition) at 1uM": -43.6},
      {"compound": "OCC1(CCc2ccccc2)CCN(Cc2c(F)ccc(F)c2F)CC1", "hERG current change (%, negative = inhibition) at 1uM": 7.97},
      {"compound": "COc1cc(O)c(C(CCN2CCCC2)c2ccc3c(c2)OCO3)c(OC)c1", "note": "(centres unmarked)", "hERG current change (%, negative = inhibition) at 1uM": -41.5},
      {"compound": "Cc1cccc(C(=O)NCC(=O)NC2CCC(C)CC2)c1", "note": "(centres unmarked)", "hERG current change (%, negative = inhibition) at 1uM": 1.64},
      {"compound": "O=C(NCCS(=O)(=O)N1CCN(c2ccccc2F)CC1)C1CC(=O)N(c2ccc(F)cc2)C1", "note": "(centres unmarked)", "hERG current change (%, negative = inhibition) at 1uM": 5.78},
      {"compound": "O=Cc1cn(CC(=O)Nc2ccccc2)c2ccccc12", "hERG current change (%, negative = inhibition) at 1uM": 6.4},
      {"compound": "COc1ccc(NC2CCCN(C(=O)CSc3ccccc3)C2)cc1", "note": "(centres unmarked)", "hERG current change (%, negative = inhibition) at 1uM": 8.31},
      {"compound": "Cc1ccc(C(=O)NC2CCN(CCCC(=O)c3ccc(F)cc3)CC2)cc1", "hERG current change (%, negative = inhibition) at 1uM": -72.9},
      {"compound": "CCc1nn(CC(=O)NCCCN(C)C2CCCCC2)c(=O)c2cc3occc3n12", "hERG current change (%, negative = inhibition) at 1uM": 2.42},
      {"compound": "COc1ccc(/C=C(\\NC(=O)c2ccc(C)cc2)C(=O)NCCN2CCOCC2)cc1", "hERG current change (%, negative = inhibition) at 1uM": -33.3},
      {"compound": "CCCCCCCNC(=O)C1(CC2CC(c3cccc(Br)c3)=NO2)CCN(C(=O)OC(C)(C)C)CC1", "note": "(centres unmarked)", "hERG current change (%, negative = inhibition) at 1uM": 4.2},
      {"compound": "OCC1(Cc2ccc(Cl)cc2)CCN(CCCc2ccccc2)CC1", "hERG current change (%, negative = inhibition) at 1uM": -83.6},
      {"compound": "O=C(CNC(=O)/C(=C\\c1ccc(F)cc1)NC(=O)c1ccccc1)OCc1ccccc1", "hERG current change (%, negative = inhibition) at 1uM": -69},
      {"compound": "CCCCCCCNC(=O)C1(CC2CC(c3ccc(Cl)cc3)=NO2)CCN(C(=O)CCCCCBr)CC1", "note": "(centres unmarked)", "hERG current change (%, negative = inhibition) at 1uM": -52.1},
      {"compound": "COc1ccccc1NC(=O)C1CCCN(S(=O)(=O)c2ccc(-n3cnnn3)cc2)C1", "note": "(centres unmarked)", "hERG current change (%, negative = inhibition) at 1uM": -23.5}
    ]}
  ]
}
